Results filed as inconclusive are left out. Calls of active or inactive are those of the source. How the source made its calls: active means hit-call score of the fitted dose curve at least 0.9, where 1 is the maximum; inconclusive means response in the unintended direction; inactive means score below 0.9.
read-out: organic anion transporter (SLCO1B1), SLCO1B1 (gene 10599); test: CLD_SLCO1B1_24hr: CellzDirect (CLD) Gene Expression Assay for organic anion transporter (SLCO1B1) at 24 hours (AID 2283690)
Description: CLD_24hr is a cell-based, multiplexed-readout assay that uses hepatocyte, a human liver primary cell, with measurements taken at 24 hours after chemical dosing in a 96-well plate.CLD_SLCO1B1_24hr is one of 16 assay component(s) measured or calculated from the CLD_24hr assay. It is designed to make measurements of mRNA induction, a form of inducible reporter, as detected with chemiluminescence signals by Quantitative Nuclease Protection Assay (qNPA) technology.Data from the assay component CLD_SLCO1B1_24hr was analyzed at the endpoint, CLD_SLCO1B1_24hr, in the positive analysis fitting direction relative to DMSO as the negative control and baseline of activity. Using a type of inducible reporter, gain-of-signal activity can be used to understand changes in the reporter gene as they relate to the gene SLCO1B1. Furthermore, this assay endpoint can be referred to as a primary readout. To generalize the intended target to other relatable targets, this assay endpoint is annotated to the transporter intended target family, where subfamily is organic anion transporter.
Human hepatocyte cultures were treated daily for two consecutive days with fresh dosing solutions containing appropriate concentrations of the 320 ToxCast chemicals (chemical identities were blinded to CellzDirect and other ToxCast collaborators), vehicle control (0.2% DMSO), and positive control inducers as summarized in Table 1. Due to the large number of treatment groups and chemicals examined, the ToxCast chemicals were divided into two groups (spanning two independent cultures of hepatocytes from separate donor preparations (Hu778: ToxCast plates 1 and 2; Hu776: ToxCast plates 3 and 4). Each preparation of human hepatocyte cultures was treated with respective vehicle control, medium only control, set of six positive controls/reference chemicals for the five hepatic receptor pathways, and a subset of eight of the ToxCast chemicals (indoxacarb, pyrithiobac-sodium, norflurazon, cyhalofop-butyl, methomyl, thiram, acetochlor, and propiconazole). These replicate data, coupled with internal replicates designed within the blinded ToxCast chemical library, provided additional data to evaluate interindividual differences between hepatocyte preparations and their potential impact on chemical profiles.Cell morphology and integrity were evaluated using phase-contrast microscopy as an indicator of hepatocyte cell health (Tyson & Green, 1987). Cultures for each treatment group (i.e., media, vehicle [0.2% DMSO], positive control inducers [multiple concentrations], and the ToxCast chemicals [multiple concentrations]) were observed and cell morphology was assessed relative to vehicle control cultures at each harvest time point (0, 6, 24, or 48 h). […] Images were evaluated at the conclusion of the study to assess changes in cell integrity and account for the effects of chemical exposure on uncharacteristic changes in concentration-dependent gene expression profiles. The results from these determinations of apparent cytotoxicity were annotated (yes/no) alongside the corresponding qNPA data for reference.At the conclusion of each treatment period, hepatocyte cultures (96-well) were washed with 1 volume of HBSS, lysed by addition of 25 ul ArrayPlate lysis buffer (HTG, Tucson, AZ), and 70 ul/well of Denaturation Oil, denatured by incubation at 95C for 10 min, and frozen at approximately -70C until analysis by nuclease protection assay (qNPA) (Roberts et al., 2007). For qNPA analysis, cell lysates were thawed at 50C for approximately 30 min, qNPA probes were added, and samples were incubated at 95C for 10 min to begin the detection process by denaturing the target RNA, dissociating the duplexes and secondary structure hybridization. At the conclusion of the hybridization period, S1 nuclease reagent was added to each sample to digest all nonprotected nucleotides at 50C for 60-90 min. […]

SMILES	outcome
S=C1NCCN1	inactive
CCOC(=O)COc1cc(-c2nn(C)c(OC(F)F)c2Cl)c(F)cc1Cl	inactive
CN(C)NC(=O)CCC(=O)O	inactive
O=c1ccc(=O)[nH][nH]1	inactive
CNC(=O)ON=C(SC)C(=O)N(C)C	inactive
CC(C)[C@H](C(=O)O[C@H](C#N)c1cccc(Oc2ccccc2)c1)c1ccc(Cl)cc1	inactive
CCOP(=S)(OCC)SCCSCC	inactive
CCOP(=S)(OCC)Oc1ccc2c(C)c(Cl)c(=O)oc2c1	inactive
CC1(C(=O)Nc2ccc(O)c(Cl)c2Cl)CCCCC1	inactive
CNC(=O)ON=C(C)SC	inactive
CCCSP(=O)(OCC)Oc1ccc(Br)cc1Cl (centres undefined)	inactive
CNC(=O)Oc1cccc2c1OC(C)(C)O2	inactive
CC(=NC#N)N(C)Cc1ccc(Cl)nc1	inactive
CCCCSP(=O)(SCCCC)SCCCC	inactive
O=C(O)c1cc(Oc2ccc(C(F)(F)F)cc2Cl)ccc1[N+](=O)[O-]	inactive
CN1COCN(Cc2cnc(Cl)s2)C1=N[N+](=O)[O-]	inactive
COc1cccc(C(=O)NN(C(=O)c2cc(C)cc(C)c2)C(C)(C)C)c1C	inactive
CSC1=N[C@@](C)(c2ccccc2)C(=O)N1Nc1ccccc1	inactive
CCOP(=S)(OCC)OC(Cl)C(Cl)(Cl)Cl (centres undefined)	inactive
CCOP(=O)(OCC)Oc1cc(C)nc(C(C)C)n1	inactive

SMILES	outcome
CCNc1nc(Cl)nc(NC(C)(C)C#N)n1	inactive
CCCOc1nn(C(=O)NS(=O)(=O)c2ccccc2C(=O)OC)c(=O)n1C	inactive
CCOC(=O)CC(SP(=O)(OC)OC)C(=O)OCC (centres undefined)	inactive
COP(=O)(OC)C(O)C(Cl)(Cl)Cl (centres undefined)	inactive
CCOP(=O)(SC(C)CC)N1CCSC1=O (centres undefined)	inactive
CN(C)[C@@H]1C(=O)C(C(N)=O)=C(O)[C@@]2(O)C(=O)C3=C(O)c4c(O)cccc4[C@@](C)(O)[C@H]3[C@H](O)[C@@H]12	inactive
COP(=O)(NC(C)=O)SC (centres undefined)	inactive
CCc1cnc(C2=NC(C)(C(C)C)C(=O)N2)c(C(=O)O)c1 (centres undefined)	inactive
CC(C1CC1)C(O)(Cn1cncn1)c1ccc(Cl)cc1 (centres undefined)	inactive
COc1ccc(C(=CC(=O)N2CCOCC2)c2ccc(Cl)cc2)cc1OC	inactive
CC(COc1ccc(Oc2ccccc2)cc1)Oc1ccccn1 (centres undefined)	inactive
CC(C)=CC1C(C(=O)OCN2C(=O)C3=C(CCCC3)C2=O)C1(C)C (centres undefined)	inactive
Nc1nc(N)nc(NC2CC2)n1	inactive
CCc1cccc(CC)c1N(COC)C(=O)CCl	inactive
C=C(C)[C@H]1Cc2c(ccc3c2O[C@@H]2COc4cc(OC)c(OC)cc4[C@@H]2C3=O)O1	inactive
COc1cc(OC)nc(Sc2cccc(Cl)c2C(=O)O)n1	inactive
C#CCC1=C(C)C(OC(=O)C2C(C=C(C)C)C2(C)C)CC1=O (centres undefined)	inactive
Cc1nn(-c2cc(NS(C)(=O)=O)c(Cl)cc2Cl)c(=O)n1C(F)F	inactive
CN(C)C(=O)Nc1cccc(C(F)(F)F)c1	inactive
